Bioassay records from PubChem.
PAFAH1B3 inh: blocks human PAF acetylhydrolase 1B catalytic subunit 3; Q15102; recombinant PAFAH1B3, FP-rhodamine probe, fluorescence polarization; inhibition, % at 3.39 µM; 340,000 tested, 0.28% active; AID 492972;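 active means inhibition above the screen-wide average of all tested compounds plus 3 SD, cut at about 25% in these data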;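 further: 0% = enzyme with DMSO only and 100% = wells lacking PAFAH1B3 protein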
Target sequence (Q15102 whole entry, looked up): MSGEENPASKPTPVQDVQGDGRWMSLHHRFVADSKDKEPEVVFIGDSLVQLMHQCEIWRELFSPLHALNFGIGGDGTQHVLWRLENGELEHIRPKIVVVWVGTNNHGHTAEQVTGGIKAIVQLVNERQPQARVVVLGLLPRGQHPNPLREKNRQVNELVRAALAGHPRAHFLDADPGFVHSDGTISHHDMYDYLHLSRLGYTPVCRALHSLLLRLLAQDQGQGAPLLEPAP
PAFAH2 FP inh: PAFAH2 (human) inhibition; recombinant PAFAH2, FP-rhodamine activity probe, fluorescence polarization; AID 492956; inhibition, % at 3.39 µM; Q99487; 340,000 tested, 0.99% active;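 active means inhibition above the mean over all tested compounds plus 3 SD, cut at about 30% in these data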;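 further: inhibitors block probe labeling of enzyme so polarization drops; 0% = enzyme with DMSO and 100% = wells lacking PAFAH2 protein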
ATG4B inhibitor: ATG4B (human) cysteine protease inhibition; Q9Y4P1; ATG4B cleavage of LC3-PLA2, NBD-HPC fluorescence, 1 h; inhibition, % at 8.33 µM; 340,000 tested, 0.51% active; in the data active means inhibition above about 40%
DAGLB inhibitor: blocks human DAGLB lipase activity | AID 504411 | 340,000 tested, 0.059% active | HEK293T DAGLB membrane lysate, EnzChek fluorogenic substrate | Q8NCG7 | inhibition, % at 5.17 µM; in the data active means inhibition above about 34%;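 further: 0% = enzyme with vehicle and 100% = wells lacking enzyme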
pPAFAH inh: inhibitors of human plasma PAF acetylhydrolase (pPAFAH) | Q13093 | recombinant pPAFAH, FP-rhodamine probe fluorescence polarization | inhibition, % at 3.39 µM | 330,000 tested, 1.5% active;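 active means inhibition above the mean inhibition across the screen plus 3 SD, cut at about 25% in these data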;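 further: inhibitors block binding of the rhodamine activity-based probe so polarization drops; 0% = enzyme with DMSO and 100% = wells lacking pPAFAH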
PAFAH1B2 inh: blocks human PAF acetylhydrolase 1b catalytic subunit 2; P68402; recombinant PAFAH1B2, FP-rhodamine activity probe, fluorescence polarization; inhibition, % at 3.39 µM; 340,000 tested, 1.2% active;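 active means inhibition above the mean of all tested compounds plus 3 SD, cut at about 24% in these data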;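 further: 0% = enzyme with DMSO and 100% = wells lacking PAFAH1B2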
Target sequence (P68402 whole entry, looked up): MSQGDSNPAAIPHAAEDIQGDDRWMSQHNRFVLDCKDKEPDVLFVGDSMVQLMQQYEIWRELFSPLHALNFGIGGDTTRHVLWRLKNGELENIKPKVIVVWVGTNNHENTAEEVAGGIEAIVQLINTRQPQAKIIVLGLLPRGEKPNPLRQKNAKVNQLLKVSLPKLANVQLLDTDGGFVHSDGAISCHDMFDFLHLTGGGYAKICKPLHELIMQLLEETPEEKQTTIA
Starred values were filed as active, the others as inactive; . = not tested or not shown. In the library only some 3% were active in any assay of this set; here they are far more common.

SMILES	PAFAH1B3 inh	PAFAH2 FP inh	ATG4B inhibitor	DAGLB inhibitor	pPAFAH inh	PAFAH1B2 inh
COc1ccc(/C=N/N=C2/CC(C)(C)Cc3n[nH]c(=O)cc32)cc1	4	15	0	-3	1	1
CCCC(=O)NC(c1ccco1)c1cc([N+](=O)[O-])c2cccnc2c1O (stereo not drawn)	9	21	7	13	30*	1
O=C(C[n+]1cnn(CC(=O)c2ccc(Cl)cc2Cl)c1)c1ccc([N+](=O)[O-])cc1	7	-6	-6	19	25*	-2
CC(=O)C(=Nc1ccc(Cl)cc1Cl)NNc1cccc(Cl)c1	1	-7	-11	5	25*	-1
Cc1ccc(S(=O)(=O)Nc2nc(C)c(C(=O)Nc3ccccc3)s2)cc1	7	3	-10	6	-1	5
COC(=O)[C@@H]1C[C@H]1[C@@H](NC(=O)c1cc(C)on1)c1ccccc1	1	-1	-6	1	3	3
N#CCCN(C(=O)c1cc2c(s1)-c1ccccc1S(=O)(=O)C2)c1ccccc1	15	-8	-9	2	0	5
CCOc1ccc2nc(SCC(=O)N3CCCc4ccccc43)sc2c1	2	6	-2	-10	-2	-3
O=C(c1ccco1)N1CCCC(c2nc3c(nnn3Cc3ccc(F)cc3)c(=O)[nH]2)C1 (stereo not drawn)	0	-8	-2	1	-7	7
O=C(CCN1CCN(S(=O)(=O)c2ccc(Cl)cc2)CC1)Nc1ccc(F)cc1	9	-5	-6	1	-1	25*
CCOc1ccc(OCCC(=O)OCC(=O)NC2CCCCC2)cc1	22	7	3	0	31*	7
COc1ccc(C2=NNC(c3cccnc3)=Nc3ccc(OC)cc32)cc1	2	2	4	0	3	7
COc1ccc(NS(=O)(=O)c2cc(C(=O)N3CCCCCC3)ccc2C)cc1	-4	5	3	1	7	10
CCCc1cc(=O)oc2c(CNc3ccc(OCC)cc3)c(O)ccc12	9	11	-11	3	11	0
O=C(CC(c1ccccc1)(c1ccccc1)c1ccccc1)N[C@@H](Cc1ccccc1)C(=O)O	4	0	-8	16	7	25*
O=C(NCCc1ccccc1)C1=CCN(S(=O)(=O)c2ccccc2)CC1	2	7	4	0	3	2
O=C(O)c1cc(-c2ccccc2)nc2nc(N3CCCCC3)sc12	.	.	.	.	-1	.
O=C(NC(=S)Nc1cc([N+](=O)[O-])ccc1O)c1ccc2c(c1)OCO2	21	14	5	15	29*	18
O=[N+]([O-])c1cccnc1Oc1cc(Cl)c(Cl)cc1Cl	.	.	.	-15	.	.
O=C(O)c1ccc2nc(-c3ccco3)c(-c3ccco3)nc2c1	52*	40*	-1	-1	.	24*
COc1ccc(C(=O)CC(=O)Nc2ccc([N+](=O)[O-])cc2)cc1	-34	7	-3	4	27*	-9
COc1ccc(S(=O)(=O)N2CCN(C(=O)[C@@H]3CCC(=O)N3C3OC(=O)c4ccccc43)CC2)cc1 (stereo partly drawn)	0	5	-10	1	0	33*
CCCC[C@@H]1C=C(C(=O)O)[C@H](c2ccc(C)cc2)N1S(=O)(=O)c1ccc(C)cc1	3	15	-4	1	6	2
CC(C)(c1ccccc1)c1ccc(OCC2CO2)cc1 (stereo not drawn)	1	-9	21	-4	25*	17
CC1CC(=O)c2c(cc3c(-c4c(O)cc(O)c5c(O)c6c(cc45)OC(C)CC6=O)c(O)cc(O)c3c2O)O1 (stereo not drawn)	76*	62*	11	26	80*	53*
SMILES	PAFAH1B3 inh	PAFAH2 FP inh	ATG4B inhibitor	DAGLB inhibitor	pPAFAH inh	PAFAH1B2 inh
COc1ccc(N(C)S(=O)(=O)c2cccc(C(=O)N3CCN(S(=O)(=O)c4ccc(C)cc4)CC3)c2)cc1	9	-2	-17	3	7	55*
Cc1sc(NC(=O)C2CCCCC2C(=O)O)c(C(N)=O)c1-c1ccccc1 (stereo not drawn)	4	-1	-1	1	5	1
Cc1ccc(NC(=O)COC(=O)c2ccc(S(=O)(=O)N3CCCC3)cc2)cc1	1	8	0	3	.	-4
CCC(=O)NC(c1ccc(C)cc1)c1ccc2cccnc2c1O (stereo not drawn)	8	2	5	10	8	4
O=C(NCC1CCCO1)c1cccc2c1C(=O)c1ccc(N3CCC(Cc4ccccc4)CC3)cc1S2(=O)=O (stereo not drawn)	-1	-14	-16	-12	33*	-9
CCOC(=O)c1cn(Cc2cccc(Cl)c2)nn1	8	0	3	-1	1	2
COC(=O)C1=C(C)N(CCCC(=O)O)C(=O)NC1c1ccccc1OS(=O)(=O)c1ccc([N+](=O)[O-])cc1 (stereo not drawn)	6	-3	-8	1	-3	4
COc1ccc(-n2ccc(=O)c(C(=O)O)n2)c(OC)c1	5	1	-3	-1	-2	4
O=C1NC[C@H](c2ccccc2)OC(=O)[C@H](Cc2ccc(F)cc2)C/C=C\C[C@H]1CC(=O)N(CCO)Cc1ccccc1	12	-6	-14	1	12	51*
Cc1ccc(NS(=O)(=O)c2ccc3[nH]c(=O)sc3c2)cc1	-4	-1	0	3	29*	22
CC(C)Cn1c2ccccc2c2cc(C(=O)O)ccc21	3	2	8	-1	3	29*
COc1ccccc1/C=c1\sc2nc(-c3ccco3)nn2c1=O	3	17	8	0	25*	6
Oc1ccc(/C=N/N(c2ccccc2)c2ccccc2)cc1O	4	-5	21	6	69*	1
O=C(CN(Cc1ccccc1)S(=O)(=O)c1ccc2c(c1)OCCO2)N/N=C/c1ccc(F)cc1	3	-5	-6	0	33*	-1
O=C1N[C@H](Cc2ccccc2)COC(=O)[C@H](Cc2ccc(F)cc2)C/C=C\C[C@@H]1CC(=O)N(CCO)Cc1ccccc1	12	5	-11	0	6	24
CCc1ccc(CNc2ccc3c(c2)ncn3C(C)(C)C)cc1	10	-5	-8	2	10	13
Cc1cccc(OCC(=O)N/N=C/C=C/c2ccco2)c1	-3	5	1	5	30*	0
O=C(Nc1ccc2c(c1)OCO2)c1cnc(Cl)c(Cl)c1	-4	-4	-7	-4	.	3
Cc1cc(C)nc(SCC(=O)N/N=C/c2cccn2-c2ccc(O)cc2)n1	3	10	-9	-1	5	28*
O=C(COC(=O)C12CC3CC(CC(Cl)(C3)C1)C2)Nc1ccc2[nH]c(=O)[nH]c2c1	5	7	-9	3	6	28*
O=C(NCc1ccccc1)c1sc(=S)n2c1[nH]c(=O)c1ccccc12	31*	42*	-5	11	34*	54*
COc1ccc(NC(=O)N(C)C[C@H]2Oc3ccc(NC(=O)Cc4ccccc4)cc3CC(=O)N([C@H](C)CO)C[C@H]2C)cc1	6	-3	-9	3	31*	1
O=[N+]([O-])c1cc(-c2ccc(/C=N\n3cnnc3)o2)cc([N+](=O)[O-])c1	5	3	1	4	27*	1
